In PubChem BioAssay:
Active and inactive are the calls of the source. Unless noted, no rule for the calls is given here.

How the values were obtained:
[1] = A549 cell viability effects, profiling panel, calcein-AM fluorescence, 48 h, basal (AID 1162); settings: higher = more signal; also: test concentration not given here
[2] = adipocyte viability effects, profiling panel, cell-based, 3T3-L1 adipocytes, calcein-AM fluorescence, 48 h, basal (AID 1163); settings: 3T3-L1 adipocytes viability, higher = more signal; also: test concentration not given here
[3] = HepG2 cell viability effects, profiling panel, calcein-AM fluorescence, 48 h, basal (AID 1164); settings: higher = more signal; also: test concentration not given here
[4] = MM1S cell viability effects, profiling panel, calcein-AM fluorescence, 48 h, basal (AID 1165); settings: higher = more signal;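 also: viability of MM1S multiple myeloma cells under basal unstimulated conditions; test concentration not given here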
[5] = basal RPMI8226 viability, no added stimulus, profiling panel, cell-based, calcein-AM fluorescence, 48 h, PK04 Diversity Set (AID 1166); settings: RPMI8226 myeloma viability, higher = more signal;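 also: cells grown under basal conditions without added stimulus; test concentration not given here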
[6] = basal HepG2 mitochondrial membrane potential changes, profiling panel, cell-based, JC-1 fluorescence, 24 h, 100 nL compound (AID 1167); settings: higher = more signal; also: test concentration not given here
[7] = basal 3T3-L1 adipocyte mitochondrial potential changes, profiling panel, cell-based, JC-1 fluorescence, 3T3-L1 adipocytes, 24 h, 100 nL compound (AID 1168); settings: JC-1 mitochondrial fluorescence, higher = more signal, called active from +8 up or from −8 down; also: test concentration not given here
[8] = basal RPMI8226 mitochondrial membrane potential changes, profiling panel, cell-based, JC-1 fluorescence, 24 h, 100 nL compound (AID 1169); settings: RPMI8226 myeloma, JC-1 mitochondrial potential fluorescence, higher = more signal; also: test concentration not given here
[9] = basal MM1S mitochondrial membrane potential changes, profiling panel, cell-based, JC-1 fluorescence, 24 h, 100 nL compound (AID 1170); settings: higher = more signal; also: test concentration not given here
[10] = A549 lung cancer cell viability effects, profiling panel, resazurin fluorescence, 24 h, PK04 Diversity Set (AID 1171); settings: higher = more signal, called active from +8 up or from −8 down; also: test concentration not given here
[11] = HepG2 liver cancer cell viability effects, profiling panel, resazurin fluorescence, 24 h, PK04 Diversity Set (AID 1172); settings: higher = more signal; also: test concentration not given here
[12] = basal S. cerevisiae growth modulation, no modifier, primary screen, OD600, strain BY4716, 24 h, basal condition (AID 1173); settings: OD600, 24 h, higher = more signal, called active from +8 up or from −8 down
[13] = MM1S myeloma cell viability, profiling panel, resazurin fluorescence, basal, 24 h, PK04 Diversity Set (AID 1174); settings: higher = more signal, called active from +8 up or from −8 down;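 also: MM1S multiple myeloma cell line; test concentration not given here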
[14] = target: Dihydroorotate dehydrogenase (quinone), mitochondrial (Plasmodium falciparum (isolate 3D7)) (UniProt Q08210); test: PfDHODH enzyme inhibitors, primary screen, biochemical, C-terminal His tag, absorbance 600 nm (AID 1175); settings: DCIP absorbance 600 nm, higher = more signal, called active from +8 up or from −8 down;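 also: recombinant parasite enzyme with a five histidine tag at its C terminus; test concentration not given here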
Dihydroorotate dehydrogenase (quinone), mitochondrial (Plasmodium falciparum (isolate 3D7)), sequence (Q08210 whole entry, looked up): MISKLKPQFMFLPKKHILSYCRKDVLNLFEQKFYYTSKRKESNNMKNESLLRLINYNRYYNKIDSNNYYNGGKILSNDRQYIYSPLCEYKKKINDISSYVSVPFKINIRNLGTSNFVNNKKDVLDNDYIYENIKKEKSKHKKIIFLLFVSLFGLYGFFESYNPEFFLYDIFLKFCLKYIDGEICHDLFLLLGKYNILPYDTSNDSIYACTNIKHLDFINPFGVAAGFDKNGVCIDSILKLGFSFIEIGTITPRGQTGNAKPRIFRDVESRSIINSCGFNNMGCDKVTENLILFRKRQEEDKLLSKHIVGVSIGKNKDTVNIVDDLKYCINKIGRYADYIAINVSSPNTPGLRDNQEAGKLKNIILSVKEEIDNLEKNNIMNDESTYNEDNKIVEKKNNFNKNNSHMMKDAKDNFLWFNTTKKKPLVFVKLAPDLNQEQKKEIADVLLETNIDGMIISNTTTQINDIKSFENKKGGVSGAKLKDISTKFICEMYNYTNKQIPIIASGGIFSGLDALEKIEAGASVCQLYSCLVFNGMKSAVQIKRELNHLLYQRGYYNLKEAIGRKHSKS

[15] = P. aeruginosa biofilm formation inhibitors, primary screen, strain PAO1, LB-PBS medium, absorbance 600 nm (AID 1176); also: test concentration not given here; settings: P. aeruginosa PAO1 growth/biofilm, A600, 12 h; higher = more signal
[16] = S. cerevisiae RM11-1a growth modifiers, primary screen, strain RM11-1a, OD600, basal, 24 h (AID 1177); settings: OD600, 24 h, higher = more signal, called active from +8 up or from −8 down;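 also: cultures grown under basal conditions with no added stressor; test concentration not given here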
[17] = E. coli acrAB mutant growth effects, primary screen, E. coli filamentation inducers, strain DRC39, OD650, 24 h (AID 1178); settings: higher = more signal, called active from +8 up or from −8 down;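 also: growth measured as culture turbidity by optical density at 650 nm; test concentration not given here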
[18] = E. coli acrAB mutant growth effects, primary screen, E. coli filamentation inducers, strain DRC39, OD650, 48 h (AID 1179);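 also: screen aims at cell division blockers that make cells filament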; settings: E. coli DRC39 delta-acrAB growth, higher = more signal, called active from +8 up or from −8 down
[19] = RPMI8226 myeloma cell viability, profiling panel, resazurin fluorescence, basal, 24 h, PK04 Diversity Set (AID 1180); settings: higher = more signal;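 also: RPMI8826 multiple myeloma cell line at 5000 cells per well; test concentration not given here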
[20] = target: E3 ubiquitin-protein ligase XIAP (Homo sapiens) (UniProt P98170); test: XIAP binders, primary screen, biophysical, small-molecule microarray, fluorescence 635 nm (AID 1181); settings: small-molecule microarray binding, higher = more signal;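 also: score merges 667 nm emission and signal to noise over triplicate slides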
E3 ubiquitin-protein ligase XIAP (Homo sapiens), sequence (P98170 whole entry, looked up): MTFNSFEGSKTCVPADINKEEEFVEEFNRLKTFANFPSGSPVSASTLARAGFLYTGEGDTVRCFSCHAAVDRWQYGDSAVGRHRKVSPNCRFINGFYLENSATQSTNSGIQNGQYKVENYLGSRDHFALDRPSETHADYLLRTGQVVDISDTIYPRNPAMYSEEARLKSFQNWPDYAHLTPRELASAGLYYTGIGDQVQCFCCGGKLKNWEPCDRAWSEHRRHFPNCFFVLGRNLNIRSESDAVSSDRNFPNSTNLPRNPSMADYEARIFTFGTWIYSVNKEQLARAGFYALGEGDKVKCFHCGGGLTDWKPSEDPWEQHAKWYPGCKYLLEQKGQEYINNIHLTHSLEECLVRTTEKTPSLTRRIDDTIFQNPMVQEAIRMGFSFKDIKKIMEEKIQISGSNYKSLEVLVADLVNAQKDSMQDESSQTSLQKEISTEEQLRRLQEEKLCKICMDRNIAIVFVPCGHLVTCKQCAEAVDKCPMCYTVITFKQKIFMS

| Structure (SMILES) | z-score [1] | z-score [2] | z-score [3] | z-score [4] | z-score [5] | z-score [6] | z-score [7] | z-score [8] | z-score [9] | z-score [10] | z-score [11] | z-score [12] | z-score [13] | composite z-score [14] | z-score [15] | z-score [16] | z-score [17] | z-score [18] | z-score [19] | composite z-score [20] |
| --- | --- | --- | --- | --- | --- | --- | --- | --- | --- | --- | --- | --- | --- | --- | --- | --- | --- | --- | --- | --- |
| C=CCOC(=O)[C@@H]1[C@H]2C(=O)O[C@H](c3ccccc3)[C@H](c3ccccc3)N2[C@H](c2ccc(OCCOC(=O)[C@H]3C[C@H]4C(=O)N[C@@H](Cc5ccccc5)C(=O)N4[C@H]3c3cccc(OCCO)c3)cc2)[C@@]12C(=O)Nc1ccc(I)cc12 | 0.188 | -0.282 | 0.921 | -3.18 | -0.493 | 0.244 | 0.473 (inactive) | -0.903 | -1.57 | 0.535 (inactive) | -0.208 | -0.215 (inactive) | -1.94 (inactive) | -3.73 (inactive) | 0.199 (inactive) | 2.13 (inactive) | -0.847 (inactive) | 0.573 (inactive) | -1.01 | -0.128 |
| CCOc1cc(C(O)C2C=CC3C(=O)NC(=O)C3N2Nc2ccccn2)ccc1O (stereo not given) | -0.773 | -1.5 | -0.506 | -0.369 | -0.328 | -1.87 | -0.892 (inactive) | -0.0441 | 0.157 | -0.923 (inactive) | -1.35 | 1.67 (inactive) | -1.33 (inactive) | 0.21 (inactive) | 0.599 (inactive) | 0.24 (inactive) | -1.17 (inactive) | -0.0662 (inactive) | -0.672 | 0.0652 |
| COCCCNC(=O)[C@@]1(Cc2ccccc2I)c2ccccc2C(=O)N(Cc2ccccc2Cl)[C@H]1c1ccc(CO)cc1 | -0.119 | 0.39 | 0.9 | -0.36 | -0.503 | 1.29 | 0.781 (inactive) | -0.778 | 0.148 | 2.16 (inactive) | 1.01 | -1 (inactive) | 1.59 (inactive) | -0.278 (inactive) | 0.112 (inactive) | -0.0403 (inactive) | 0.0867 (inactive) | 0.607 (inactive) | 1.82 | 0.186 |
| CCCCC(=C=CC[C@H](O)c1ccccc1OCCO)C[C@H](O)c1ccccn1 | 0.747 | -0.547 | 1.04 | 0.7 | -0.327 | 0.21 | 0.589 (inactive) | -0.45 | -1.14 | 0.412 (inactive) | 0.973 | -1.8 (inactive) | 0.843 (inactive) | -1.36 (inactive) | 0.0235 (inactive) | 0.0401 (inactive) | 0.917 (inactive) | 0.726 (inactive) | 1.13 | 0.104 |
| O=C1O[C@@H](c2ccccc2)[C@@H](c2ccccc2)N2[C@@H](c3ccc(O)cc3)[C@]3(C(=O)Nc4ccc(C#CC5(O)CCCCCC5)cc43)[C@@H](C(=O)N3CCN(c4ncccn4)CC3)[C@H]12 | -0.415 | 0.292 | -0.458 | -0.0835 | -0.813 | -0.512 | -0.68 (inactive) | -1.05 | -0.203 | 0.533 (inactive) | 1.63 | -0.271 (inactive) | 0.0176 (inactive) | -1.08 (inactive) | -0.641 (inactive) | 0.642 (inactive) | 0.614 (inactive) | 0.11 (inactive) | 1.1 | -0.127 |
